Screening data: PubChem BioAssay, The Scripps Research Institute Molecular Screening Center
The list is not random: actives were taken first. Their share in the collection is about 5.7%.
DAX1 inh-1 = inhibitors of human orphan nuclear receptor DAX1 (NR0B1); hit rate 0.99% among 340,000; P51843; inhibition, % at 6.75 µM; HEK293 Gal4-DAX1 luciferase reporter, luminescence;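 active = inhibition above the mean over all tested compounds plus 3 SD, cut at about 4.2% in these data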;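 note: inhibition shows as a rise in luminescence from relieved DAX1 repression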
Target sequence (P51843 207-470 limits assumed): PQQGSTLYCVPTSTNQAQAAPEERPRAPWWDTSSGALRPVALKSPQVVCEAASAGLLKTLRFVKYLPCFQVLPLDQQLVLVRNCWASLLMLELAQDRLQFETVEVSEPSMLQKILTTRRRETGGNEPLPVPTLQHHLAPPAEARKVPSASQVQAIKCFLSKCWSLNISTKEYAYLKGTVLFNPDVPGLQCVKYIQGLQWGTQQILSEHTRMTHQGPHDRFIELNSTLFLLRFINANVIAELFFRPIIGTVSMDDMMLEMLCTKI
hcDAF-12 act = activators of H. contortus DAF-12 nuclear receptor | HEK293 hcDAF-12 lit1-tk-luc reporter, luminescence; 0% DMSO, 100% Δ7-dafachronic acid | activation, % at 6.8 µM | hit rate 1.4% among 370,000;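 active = activation above the mean of all tested compounds plus 3 SD, cut at about 5.5% in these data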
AHR activator = activators of human aryl hydrocarbon receptor. P35869. AHR-responsive luciferase reporter cells, luminescence. activation, % at 5 µM. hit rate 2.5% among 320,000; in the data active = activation above about 47%
hgDAF-12 ag = hgDAF-12 agonism, primary luciferase screen. HEK293 GAL4-hgDAF12 UAS-luciferase reporter, agonist luminescence; normalized to butyrate control. hit rate 1.8% among 370,000. activation, % at 6.8 µM;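 active = activation above a cutoff set at the mean of all screened compounds plus 3 SD, cut at about 10% in these data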
ssDAF-12 act = S. stercoralis DAF-12 activation, primary screen. activation, % at 6.8 µM. HEK293 ssDAF-12/GRIP1 lit1-tk-luc reporter, luminescence; % of 3 µM dafachronic acid response. AID 652126. hit rate 1% among 370,000;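 active = activation above the mean over all tested compounds plus 3 SD, cut at about 0.9% in these data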
DAX1 inh-2 = inhibitors of DAX1 repression of SF-1 activated StAR promoter | hit rate 1.1% among 370,000 | inhibition, % at 6.8 µM | HEK293T StAR-luciferase reporter, SF-1/DAX-1 repression relief;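 active = inhibition above the mean over all tested compounds plus 3 SD, cut at about 3.6% in these data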;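 note: higher inhibition means more luminescence from relief of DAX-1 repression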
Of the large screens only hits and unclear results are named; the others gave an inactive call.

C#CCn1c2ccccc2c(=O)n1C(C)CBr (stereo not drawn)	ssDAF-12 act 1.1 (no result: DAX1 inh-1, AHR activator)
COc1ccc(CCNC(=O)CN(c2ccc(OC)cc2)S(C)(=O)=O)cc1	DAX1 inh-1 6.4
O=C(Nc1nccs1)c1ccc(-c2ccc(F)c(Cl)c2)o1	AHR activator 72
FC(F)(F)c1cccc(-c2cc3nc(NCCOc4ccccc4)ccn3n2)c1	hgDAF-12 ag 11.9 (no result: DAX1 inh-1, AHR activator)
CCc1nc2c(sc3nc4c(cc32)COC(C)(C)C4)c(=O)n1Cc1ccco1	AHR activator 53.0
CCCCN(C)C(=O)CN1C(=O)C2CCCCN2C(=O)c2ccccc21 (stereo not drawn)	none (no result: DAX1 inh-1, AHR activator)
COc1ccc(Nc2nc(C)cc(C)c2C#N)cc1	AHR activator 65.4
COc1ccc(-c2cc(-c3nnc(SCc4cccc5ccccc45)n3N)[nH]n2)cc1	none (no result: DAX1 inh-1, AHR activator)
Cc1ccc(C)c(OCC(=O)O/N=C(\N)c2cccnc2)c1	none
O=C(/C=C1\NCC2c3ccccc3CCN2C1=O)c1ccccc1 (stereo not drawn)	AHR activator 62
COc1ccc(/C=N/NC(=O)c2ccc3c(c2)OCCO3)cc1[N+](=O)[O-]	none
COc1ccccc1NC(=O)c1[nH]c(C)c(C(C)=O)c1C	AHR activator 54.7
COc1ccc(-c2ccc(SCc3ccccn3)nn2)cc1OC	none
Cc1ccc([C@@H]2CC=C(C(=O)O)[C@H](c3ccccc3F)N2S(=O)(=O)c2ccccc2C)cc1	none
Cn1c(C(=O)NCc2ccc3c(c2)OCO3)cc2sccc21	hcDAF-12 act 6.2
O=C(Nc1ccc(F)cc1F)Nc1csc2ccccc12	AHR activator 50.9 (no result: DAX1 inh-1)
O=C(Nc1ccc2nccnc2c1)Nc1ccccc1Cl	hgDAF-12 ag 11
COCCNC(=S)N(C)[C@H]1C[C@H]2c3[nH]c4ccccc4c3CCN2C(=O)[C@H]1[C@H](C)O	none (no result: DAX1 inh-1, AHR activator)
N#C/C(=C(/O)CCl)c1nc2c(s1)CCc1ccccc1-2	AHR activator 67.2
COc1ccc(S(=O)(=O)N2CCCCC2)cc1NC(=O)c1[nH]c(C)c(C(C)=O)c1C	DAX1 inh-1 4.5, hcDAF-12 act 6.2, ssDAF-12 act 0.9
Cc1ccc(S(=O)(=O)N2CCN(C(=O)N3CCCCC3)CC2)c(C)c1	none (no result: AHR activator)
Cc1ccccc1C(=O)NC1CCN(Cc2ccccc2)CC1	ssDAF-12 act 1.4
COc1ccc(OC)c(-c2csc(NC(=O)C3=COCCO3)n2)c1	AHR activator 49.8
COc1ccc(N2C(=O)c3[nH]nc(-c4ccccc4)c3C2c2ccc(F)cc2)cc1 (stereo not drawn)	none (no result: DAX1 inh-1, AHR activator)
Clc1ccc(-c2nc3cc(CN4CCCCC4)ccc3o2)cc1	hgDAF-12 ag 11 (no result: AHR activator)
CCN1CCCC1CN(Cc1cc2ccc(C)cc2[nH]c1=O)C(=S)Nc1cccc(OC)c1 (stereo not drawn)	AHR activator 59
COc1ccc(NC(=O)c2ccc3c(c2)OCO3)cc1[N+](=O)[O-]	none
Cc1ccc(S(=O)(=O)NCc2ccccc2)cc1C(=O)NCc1ccncc1	none (no result: AHR activator)
Cc1ccc2nc(SC(C)C(=O)N3CCCC3)[nH]c2c1 (stereo not drawn)	AHR activator 73
O=C(Nc1ccccc1)C1CCCN(C(=O)c2ccc(Cl)cc2)C1 (stereo not drawn)	none
c1ccc2c(c1)NC(c1ccncc1)n1c-2nc2ccccc21 (stereo not drawn)	AHR activator 70
Cc1cc(Br)c2c(c1)/C(=C/C(=O)c1cccs1)C(=O)N2	none
COC(=O)c1ccc(C(=O)OC)c(NC(=O)C2CCCO2)c1 (stereo not drawn)	none
COc1cccc2sc(NNC(=O)C3COc4ccccc4O3)nc12 (stereo not drawn)	none
Cc1ccccc1N=Nc1c(C)[nH]n(C(N)=S)c1=O	none
Cc1snc(SCc2cccc(Cl)c2)c1C#N	none
Cc1nn(C2CCS(=O)(=O)C2)c(C)c1CN(C)C(=O)c1cccc(Cl)c1 (stereo not drawn)	none
CCc1cc2c(nc1CC)CCCN2S(=O)(=O)c1ccccc1C	none (no result: DAX1 inh-1, AHR activator)
O=C(Nc1nc2ccccc2[nH]1)C12CC3CC(CC(C3)C1)C2	hcDAF-12 act 5.8
O=C(Nc1ccc2oc(-c3ccccc3F)nc2c1)c1ccccc1F	none
c1ccc(CN2CCCC3CC2c2ccccc23)cc1 (stereo not drawn)	none (no result: DAX1 inh-1, AHR activator)
CC(C)CC(=O)Nc1nnc(-c2ccco2)s1	none
O=C(NCCc1cn2ccccc2n1)c1ccc(Br)o1	none
c1ccc(-c2nccc(-c3ccc4c(c3)OCO4)n2)cc1	AHR activator 78.9
O=C(CSc1ccccc1)Nc1cc(S(=O)(=O)N2CCOCC2)ccc1N1CCOCC1	DAX1 inh-1 4.3
O=C(Nc1cccc([N+](=O)[O-])c1)Nc1cccc([N+](=O)[O-])c1	none
Cc1nc2cc(NC(=O)Nc3cccc([N+](=O)[O-])c3)ccc2n1C	hgDAF-12 ag 11.2
CC(C)C(=O)Nc1ccc(N2CCOCC2)c(S(=O)(=O)Nc2ccccc2Cl)c1	none
N/C(=N\OC(=O)Nc1ccccc1)c1ncc(C(F)(F)F)cc1Cl	hcDAF-12 act 5.6
CCOc1ccc(OCCC(=O)OCC(=O)Nc2cc(OCC)c(N3CCOCC3)cc2OCC)cc1	none
COc1cc([N+](=O)[O-])cc(/C=N/NC(=O)Cn2nc(C)cc2C)c1O	none
C[C@H]1[C@@H]2C[C@@]3(O[C@H](c4ccccn4)N=C3C[C@@H]1c1ccccc1)N(Cc1ccncc1)C2=O	none (no result: DAX1 inh-1, AHR activator)
CCN(CC)c1ccc(NC(=O)/C=C\c2ccccc2Cl)cc1	none
O=C(Cn1cc([N+](=O)[O-])cn1)Nc1ccccn1	none
COc1ccc(Cc2nc3ccc(C(=O)NCc4cc(C)no4)cc3o2)cc1	DAX1 inh-2 3.7
Oc1[nH]c(N=C2N=c3ccccc3=N2)c2ccccc12	AHR activator 58
Cc1nc(CNS(=O)(=O)c2ccc3c(c2)CCCC3)cs1	hcDAF-12 act 5.9
CSc1ccccc1NC(=O)CN(C)Cc1c(O)ccc2ccccc12	hcDAF-12 act 6.2
Cc1ccsc1/C=N/Nc1nc(=O)[nH]nc1C	hgDAF-12 ag 16
O=C(Nc1cccc([N+](=O)[O-])c1)C(=O)N1CCCCC1	hgDAF-12 ag 13
O=C(CNC(=O)c1ccc(Cl)cc1)OCc1nc2ccccc2s1	hcDAF-12 act 6.2
CCOC(=O)c1[nH]c(C)c(C(=O)NCCC2=CCCCC2)c1C	none
CC(=O)N1c2ccc(S(=O)(=O)N(C)CC(=O)Nc3ccccc3C)cc2CC1C (stereo not drawn)	none
CCCc1cc(=O)[nH]c(SCC(=O)c2c[nH]c3ccccc23)n1	none
O=C(Nc1ccccc1)OCC1CCCN2CCCCC12 (stereo not drawn)	none
COc1ccc2c3n(nc2c1)CCN=C3c1ccc(C)cc1	none
Cc1ccc(NCCC(=O)c2cccs2)cc1	hgDAF-12 ag 12, ssDAF-12 act 1.4, DAX1 inh-2 4.2
CC(C)(C)c1ccc(NC(=O)COC(=O)C2CCCC2)cc1	none
